In the library only some 11% were active in any assay of this set; here they are far more common.
BAZ2B block = blocks human BAZ2B; Q9UIF8; AlphaScreen BAZ2B-H3K14Ac peptide displacement; AID 504333; 4.4% of 360,000 active; Potency, µM (doses to about 114 µM), inactives show at the top dose activity change, negative = inhibition, hits mostly inhibitors; note: potency is the fitted concentration of half-maximal effect; % is set by controls: 0 for no effect and ±100 for the full control effect; nearly all actives have a fitted effect of over 60% in size
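Compounds, titrated to a top concentration of 110 uM, were incubated 30 min at room temperature with preformed BAZ2B/acetyl-K14 H3 peptide complex (50 nM each). Proximity signal was measured by AlphaScreen after 20 min with beads.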
PI5P4Ka inh = inhibitors of human PI5P4K alpha | P48426 | PI5P4Kalpha enzyme, ADP-Glo luminescence, 60 min; stronger effect = lower value | max response, % | 1.2% of 330,000 active; active = max response of -50% or lower; inconclusive = between -30% and -50%; inactive = -30% or higher; note: value at the top dose of about 77 µM; % is set by controls: 0 for no effect and ±100 for the full control effect
Target sequence (P48426 whole entry, looked up): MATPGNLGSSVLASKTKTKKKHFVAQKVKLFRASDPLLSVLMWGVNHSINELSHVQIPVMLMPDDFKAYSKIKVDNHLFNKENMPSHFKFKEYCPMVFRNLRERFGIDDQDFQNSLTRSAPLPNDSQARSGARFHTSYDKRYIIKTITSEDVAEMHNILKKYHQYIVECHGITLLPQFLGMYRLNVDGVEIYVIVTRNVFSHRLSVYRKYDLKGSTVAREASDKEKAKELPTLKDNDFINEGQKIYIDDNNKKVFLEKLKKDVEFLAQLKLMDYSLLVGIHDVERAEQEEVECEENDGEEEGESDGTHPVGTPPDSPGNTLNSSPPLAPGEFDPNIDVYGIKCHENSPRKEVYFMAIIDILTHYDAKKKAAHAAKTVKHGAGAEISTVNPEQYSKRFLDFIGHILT
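Enzyme plus substrate dispensed, test compounds pinned in, then ATP (5 microM final) added. After 60 min at RT, ADP-Glo reagent 1 for 45 min and reagent 2 for 30 min preceded luminescence imaging.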
L3MBTL1 inh = blocks human L3MBTL1. AlphaScreen L3MBTL1–H3K9me1 peptide binding. Potency, µM (series often up to 57.1 µM), inactives show at the top dose activity, negative = inhibition, hits mostly inhibitors. 0.66% of 230,000 active. AID 485360; note: potency is the fitted concentration of half-maximal effect; % is set by controls: 0 for no effect and ±100 for the full control effect; nearly all actives have a fitted effect of over 60% in size
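AlphaScreen proximity signal between nickel-chelate acceptor and streptavidin donor beads (final 10 ug/mL) reports binding of 50 nM L3MBTL1 to 75 nM biotin-H3 K9me1 peptide; complex incubated with compounds 30 min at room temperature; cefsulodin titration as control.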
HP1b chromo inh = HP1-beta chromodomain-methylated histone interaction inhibition; P83916; 0.56% of 390,000 active; AID 540317; AlphaScreen HP1-beta / biotin-H3K9me3 peptide binding; Potency, µM (doses to about 114 µM), for inactives: at the highest dose activity change, negative = inhibition, hits mostly inhibitors; note: potency is the fitted concentration of half-maximal effect; nearly all actives have a fitted effect of over 70% in size
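HP1-beta protein (50 nM final) preincubated 30 min at room temperature with biotinylated H3(1-18)K9me3 peptide (50 nM) in PBS pH 7.4, 0.01% Tween-20, then compound added for 30 min. AlphaScreen streptavidin donor/nickel chelate acceptor beads (10 ug/mL final), 30 min dark, luminescence read.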
JMJD2A Tudor inh = inhibitors of human JMJD2A Tudor domain. 4.4% of 390,000 active. AID 504339. O75164. AlphaScreen JMJD2A-Tudor / H3K4me3 peptide binding. Potency, µM (series often up to 114 µM), without a hit: at the highest dose activity change, negative = inhibition, hits mostly inhibitors; note: potency is the fitted concentration of half-maximal effect; % is set by controls: 0 for no effect and ±100 for the full control effect; nearly all actives have a fitted effect of over 50% in size
G9a inh = inhibitors of human histone lysine methyltransferase G9a. Q96KQ7. G9a H3K9 monomethylation, AlphaScreen, 2 h. Potency, µM (series often up to 102 µM), inactives show at the top dose activity, negative = inhibition, actives largely listed as inhibitors. 8.8% of 350,000 active; note: potency is the fitted concentration of half-maximal effect; % is set by controls: 0 for no effect and ±100 for the full control effect; nearly all actives have a fitted effect of over 75% in size
Target sequence (Q96KQ7 913-1193 limits assumed): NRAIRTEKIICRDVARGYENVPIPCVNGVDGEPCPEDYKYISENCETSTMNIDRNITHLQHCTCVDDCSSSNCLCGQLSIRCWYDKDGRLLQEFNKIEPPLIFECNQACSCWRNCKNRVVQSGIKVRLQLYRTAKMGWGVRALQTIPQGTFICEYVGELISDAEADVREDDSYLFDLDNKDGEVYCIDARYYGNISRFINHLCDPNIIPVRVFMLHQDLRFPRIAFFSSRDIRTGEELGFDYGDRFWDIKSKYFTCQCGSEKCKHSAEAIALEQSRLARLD
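Signal arises when biotinylated H3K9 peptide, once monomethylated, bridges streptavidin donor and antibody-captured acceptor beads. Enzyme at 20 nM was preincubated 15 min with test compounds; peptide 500 nM and SAM 20 uM then reacted for 2 h.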
Numbers without * were called inactive; [ ] = another dose, or the depositor's remark. Unless noted, calls come from the whole dose curve; as a rule, active = well fitted inhibition curve with a large enough effect; inconclusive = small, poorly fitted or top-dose-only effect; inactive = no such curve, though single readings can be large or run the other way.

CCc1cccc(NC(=O)C2CCCN2S(=O)(=O)c2ccc3nc(-c4ccccc4)[nH]c3c2)c1 (stereo not given) was read as BAZ2B block -29%, HP1b chromo inh 27%, JMJD2A Tudor inh -15% and G9a inh -31%[59 µM].
For Cc1cccn2c(=O)c(/C=C(\C#N)c3nc4ccccc4n3C)c(Oc3ccc(Cl)cc3)nc12 the results were BAZ2B block inconclusive, HP1b chromo inh 11%, JMJD2A Tudor inh -23% and G9a inh 4%[59 µM].
`FC(F)(F)c1cccc(NC(=S)NNC(=S)Nc2cccc(C(F)(F)F)c2)c1` gave BAZ2B block inconclusive, L3MBTL1 inh -12% and G9a inh 35µM*.
`Cc1ccc(N=Nc2c(N)nn(-c3ccccc3)c2N)cc1` gave BAZ2B block 50µM*, PI5P4Ka inh 9, L3MBTL1 inh -15%, HP1b chromo inh inconclusive, JMJD2A Tudor inh 35µM* and G9a inh -50%[59 µM].
`Nc1n[nH]c(C2CC2)c1N=Nc1ccc(Cl)c(Cl)c1` gave BAZ2B block 15%, PI5P4Ka inh 48, L3MBTL1 inh inconclusive, HP1b chromo inh inconclusive, JMJD2A Tudor inh inconclusive and G9a inh 36%[59 µM].
CC(c1ccco1)N(C(=O)c1ccccc1NS(=O)(=O)c1ccc(Cl)cc1)c1ccccn1 (stereo not given) was read as BAZ2B block -34%, PI5P4Ka inh -2, L3MBTL1 inh -8%, HP1b chromo inh -2%, JMJD2A Tudor inh -34% and G9a inh inconclusive.
COc1ccc(C2C=C(c3ccc(Cl)cc3)Nc3nc(-c4ccc(Cl)cc4)nn32)cc1 (stereo not given) was read as BAZ2B block inconclusive, HP1b chromo inh 19%, JMJD2A Tudor inh -24% and G9a inh inconclusive.
Screening CSc1nc2ccc(NC(=O)c3ccco3)cc2s1 returned BAZ2B block -5%, PI5P4Ka inh -5, L3MBTL1 inh 13%, HP1b chromo inh 29%, JMJD2A Tudor inh -12% and G9a inh -11%.
Screening c1ccc(Cc2c[nH]c3ccccc23)cc1 returned BAZ2B block -33%, PI5P4Ka inh 5, L3MBTL1 inh -8%, HP1b chromo inh 20% and JMJD2A Tudor inh -20%.
`Cc1c(NS(=O)(=O)c2cccc(C(=O)NCc3ccc(Cl)cc3)c2)c(=O)n(-c2ccccc2)n1C` gave BAZ2B block 1%, PI5P4Ka inh 0, L3MBTL1 inh -5%, HP1b chromo inh -11%, JMJD2A Tudor inh -12%[57.1 µM] and G9a inh -10%[59 µM].
For COc1ccccc1N1CCN(CC(O)COc2cc(C)cc(C)c2)CC1 (stereo not given) the results were BAZ2B block inconclusive, HP1b chromo inh 15%, JMJD2A Tudor inh 79µM* and G9a inh inconclusive.
`CC(C)(C)OC(=O)N1CCC(NC(=O)c2[nH]cnc2C(=O)Nc2ccc(Cl)cc2)CC1` gave BAZ2B block 10%, PI5P4Ka inh -2, L3MBTL1 inh 8%, HP1b chromo inh 55%, JMJD2A Tudor inh -19% and G9a inh -4%[0.501 µM].
Cc1ccc2c(c1C)NC(C(=O)O)C1CC=CC21 (stereo not given) was read as BAZ2B block 7.1µM*, L3MBTL1 inh 5µM*, HP1b chromo inh 11µM*, JMJD2A Tudor inh 7.9µM* and G9a inh 8.9µM*.
Screening N=C1/C(=C/c2ccc(-c3cccc(C(=O)O)c3)o2)C(=O)N=C2SC=C(c3ccccc3)N12 returned BAZ2B block 13µM*, PI5P4Ka inh -83*, HP1b chromo inh inconclusive, JMJD2A Tudor inh 22µM* and G9a inh 40µM*.
`CCCCCOC(=O)Cn1c(=O)c2c(nc(N3CCOCC3)n2C)n(C)c1=O` gave BAZ2B block 8%, HP1b chromo inh 1%, JMJD2A Tudor inh inconclusive and G9a inh 10µM*.
COc1cccc(C2CC(=O)Nc3c2c(=O)n(C)c2nc4ccccc4n32)c1OC (stereo not given) was read as BAZ2B block -9%, HP1b chromo inh 20%, JMJD2A Tudor inh -9% and G9a inh -6%[59 µM].
CCOc1ccc(OCC)c(NC(=O)C(NS(=O)(=O)c2cccs2)c2ccccc2)c1 (stereo not given) was read as BAZ2B block -21%, HP1b chromo inh 34%, JMJD2A Tudor inh -8% and G9a inh -2%[59 µM].
Screening Cc1ccc(-c2[nH]nc(N)c2N=Nc2ccccc2C)cc1 returned BAZ2B block inconclusive, PI5P4Ka inh 20, L3MBTL1 inh inconclusive, HP1b chromo inh inconclusive, JMJD2A Tudor inh 25µM* and G9a inh inconclusive.
O=C(NC(=S)Nc1nc(-c2ccccc2)cs1)c1cncc(Br)c1 was read as BAZ2B block 9%[57.1 µM], L3MBTL1 inh -4%, HP1b chromo inh -7%, JMJD2A Tudor inh -22% and G9a inh -12%.
Screening COC(=O)c1sc2nc(N)c(C#N)cc2c1N returned BAZ2B block -32%, PI5P4Ka inh 79, L3MBTL1 inh 4%, HP1b chromo inh 15%, JMJD2A Tudor inh -15% and G9a inh 45µM*.
Screening S=c1[nH]c2cnc(Cl)nc2[nH]1 returned PI5P4Ka inh inconclusive, HP1b chromo inh 2% and JMJD2A Tudor inh 40µM*.
Cc1cc(C)c2oc(-c3ccc(C)c(NC(=S)NC(=O)/C=C/c4ccco4)c3)nc2c1 was read as BAZ2B block -30%, PI5P4Ka inh -16, L3MBTL1 inh -4%, HP1b chromo inh 6%, JMJD2A Tudor inh -29% and G9a inh -44%[59 µM].
`CCCCn1c(NC(=S)Nc2ccccc2)nc2ccccc21` gave BAZ2B block 7.9µM*, PI5P4Ka inh 25, L3MBTL1 inh 18µM*, HP1b chromo inh inconclusive, JMJD2A Tudor inh 40µM* and G9a inh 1%[59 µM].
O=C(NC1CCCCC1)C(c1ccc(C(F)(F)F)cc1)n1c(=O)c(-c2ccco2)nc2ccccc21 (stereo not given) was read as PI5P4Ka inh -75*.
For Cc1ccc(S(=O)(=O)N2CCN(C(=O)C3CCN(C(=O)c4ccc(F)cc4)CC3)CC2)c(C)c1 the results were BAZ2B block 11%, PI5P4Ka inh 7, L3MBTL1 inh -3%, HP1b chromo inh 10%, JMJD2A Tudor inh 18µM* and G9a inh inconclusive.
CCC1CCC2(CC1)NNC(=S)NN2 was read as BAZ2B block inconclusive, PI5P4Ka inh -8, HP1b chromo inh -66%, JMJD2A Tudor inh 50µM* and G9a inh 2µM*.
Screening COc1ccccc1C1C(C(=O)c2cc3ccccc3o2)=C(O)C(=O)N1CCN1CCOCC1 (stereo not given) returned BAZ2B block inconclusive, PI5P4Ka inh 5, HP1b chromo inh 27%, JMJD2A Tudor inh 89µM* and G9a inh 8.9µM*.

Source: PubChem BioAssay
